According to PubChem BioAssay (NCATS):
Results filed as inconclusive are left out. Calls of active or inactive are those of the source. The call rests on the fitted dose curve; in most records, active means well fitted inhibition curve with a large enough effect; inconclusive means small, poorly fitted or top-dose-only effect; inactive means flat fitted curve, though single readings scatter.

Key:
Experiment in all cases: qHTS profiling for inhibitors of Plasmodium falciparum proliferation (AID 504749); further: nearly all actives have a fitted effect of over 60% in size
Conditions in all cases: P. falciparum in erythrocytes, SYBR Green DNA, 72 h; series mostly up to 28.7 µM
CP194 = system: CP194
How it was run: (§1)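 Three-day growth assay of blood-stage parasites in erythrocytes (0.3% parasitemia, 2.5% hematocrit) at 37 C, 5% CO2, quantified by SYBR Green DNA staining after overnight detergent lysis.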

CP201 = system: CP201
How it was run: as §1

CP203 = system: CP203
How it was run: as §1

CP211 = system: CP211
How it was run: as §1

CP215 = system: CP215
How it was run: as §1

CP217 = system: CP217
How it was run: as §1

CP237 = system: CP237
How it was run: as §1

CP238 = system: CP238
How it was run: as §1

CP247 = system: CP247
How it was run: as §1

CP250 = system: CP250
How it was run: as §1

CP252 = system: CP252
How it was run: as §1

CP256 = system: CP256
How it was run: as §1

CP260 = system: CP260
How it was run: as §1

CP265 = system: CP265
How it was run: as §1

CP266 = system: CP266
How it was run: as §1

CP269 = system: CP269
How it was run: as §1

CP286 = system: CP286
How it was run: as §1

CP291 = system: CP291
How it was run: as §1

CP262 = system: CP262
How it was run: as §1

CP268 = system: CP268
How it was run: as §1

Measured: Potency
Potency means the concentration at half of the fitted maximal effect.

CCCCCCCCCCCC(=O)N(CCO)CCO
not listed: CP262 | CP268
inactive: all other assays above

C=C1C(CCl)(CCl)C2(Cl)C(Cl)C(Cl)C1(Cl)C2(Cl)Cl (stereo unspecified)
active: CP194 6.75 µM | CP201 13.5 µM | CP203 3.79 µM | CP211 12 µM | CP215 3.79 µM | CP217 3.16 µM | CP237 3.16 µM | CP238 3.16 µM | CP247 3.16 µM | CP250 1.12 µM | CP252 3.16 µM | CP256 3.55 µM | CP260 3.55 µM | CP262 4.78 µM | CP265 3.55 µM | CP268 4.26 µM | CP269 4.26 µM | CP286 3.55 µM | CP291 4.26 µM

CC1=C(/C=C/C(C)=C/C=C/C(C)=C/C(=O)Oc2c(C)c(C)c3c(c2C)CC[C@@](C)(CCC[C@H](C)CCC[C@H](C)CCCC(C)C)O3)C(C)(C)CCC1
not listed: CP266
inactive: all other assays above

CC12CCC(C[N+](C)(CCC[N+](C)(C)C)C1)C2(C)C (stereo unspecified)
not listed: CP262
inactive: all other assays above

CNC(=O)c1c(I)c(C(=O)NCC(=O)Nc2c(I)c(C(=O)O)c(I)c(C(=O)NCCO)c2I)c(I)c(N(C)C(C)=O)c1I
inactive: all assays above

O=C(O)c1cc(N=Nc2ccc(O)c(C(=O)O)c2)ccc1O
not listed: CP286
inactive: all other assays above

O=P(O)(O)CP(=O)(O)O
not listed: CP265 | CP268
inactive: all other assays above

Cc1ccc(S(=O)(=O)O)cc1C
not listed: CP266
inactive: all other assays above

OCC(O)CO
not listed: CP262
inactive: all other assays above

O=C(O)[C@H]1C(=CCO)O[C@H]2CC(=O)N12
not listed: CP266
inactive: all other assays above

NCCO/C=C/[C@H](N)C(=O)O
not listed: CP266
inactive: all other assays above

Cc1cccc(C)c1NC(=O)C1CCCCN1C (stereo unspecified)
not listed: CP266
inactive: all other assays above

NC(=O)CC[C@@H]1NC(=O)[C@H](Cc2ccccc2)NC(=O)[C@H](Cc2ccc(O)cc2)NC(=O)[C@@H](N)CSSC[C@@H](C(=O)N2CCC[C@H]2C(=O)N[C@@H](CCCN=C(N)N)C(=O)NCC(N)=O)NC(=O)[C@H](CC(N)=O)NC1=O
active: CP260 2.24 µM
not listed: CP265
inactive: all other assays above

CCCCC
not listed: CP262
inactive: all other assays above

C[C@H]1O[C@@H](O[C@H]2[C@@H](O)C[C@H](O[C@H]3[C@@H](O)C[C@H](O[C@H]4CC[C@@]5(C)[C@H](CC[C@@H]6[C@@H]5C[C@@H](O)[C@]5(C)[C@@H](C7=CC(=O)OC7)CC[C@]65O)C4)O[C@@H]3C)O[C@@H]2C)C[C@H](O)[C@@H]1O
inactive: all assays above

CN(CCO)CC(O)Cn1cnc2c1c(=O)n(C)c(=O)n2C (stereo unspecified) (tested in a mixture with another compound)
inactive: all assays above

CO[C@H]1C[C@@H]2CC[C@@H](C)[C@@](O)(O2)C(=O)C(=O)N2CCCC[C@H]2C(=O)O[C@H]([C@H](C)C[C@@H]2CC[C@@H](OC(=O)C(C)(CO)CO)[C@H](OC)C2)CC(=O)[C@H](C)/C=C(\C)[C@@H](O)[C@@H](OC)C(=O)[C@H](C)C[C@H](C)/C=C/C=C/C=C/1C
not listed: CP266
inactive: all other assays above

O=P(O)(O)O
inactive: all assays above

CC(C)(Oc1ccc(C2CCCc3ccccc32)cc1)C(=O)O (stereo unspecified)
not listed: CP266
inactive: all other assays above

FC(F)OC(Cl)C(F)(F)F (stereo unspecified)
not listed: CP268
inactive: all other assays above

S=C=Nc1ccc(N=C=S)cc1
not listed: CP266
inactive: all other assays above

CCCCC[C@H](O)/C=C/[C@H]1[C@H](O)CC(=O)[C@@H]1C/C=C\CCCC(=O)O
not listed: CP260
inactive: all other assays above

CC/C=C\C/C=C\C/C=C\C/C=C\C/C=C\CCCC(=O)O
not listed: CP247
inactive: all other assays above

CC(=O)Oc1cc(C(F)(F)F)ccc1C(=O)O
not listed: CP260
inactive: all other assays above

CC(C)OC(=O)Nc1ccc2nc(-c3cscn3)[nH]c2c1
not listed: CP247 | CP266 | CP269 | CP291
inactive: all other assays above

CN(C)CCCSc1ccccc1NC(=O)/C=C/c1ccccc1
not listed: CP237 | CP268
inactive: all other assays above

CC(C)(C)CC(C)(C)c1ccc(OCCO)cc1
not listed: CP256
inactive: all other assays above
